Here are results for five compounds from PubChem BioAssay.

Active and inactive are the calls of the source.

The target in one assay is Albumin (Bos taurus) (UniProt P02769). Briefly: bovine serum albumin binders on microarray, profiling panel, artefact control for SMM control protein annotation, biochemical, small-molecule microarray, Alexa647 label, 635/667 nm fluorescence (AID 1118).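 Further: score merges 667 nm emission intensity and signal-to-noise per printed compound spot.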 The following applies: BSA-A647 binding, fluorescence 635 nm, higher = more signal.
A short description of assay [1]: small-molecule microarray binders of probe aXIP, primary screen, biochemical, NeuroSMM set, 635/667 nm fluorescence (AID 1119).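 Further: probe is the protein aXip251-270 applied at 1 µg/mL to compound-printed slides; binding of probe to printed compounds measured as 667 nm fluorescence plus signal to noise.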 The following applies: higher = more signal, called active from +8 up or from −8 down.
Assay [2] in a line: small-molecule binders of probe aNOTCH3, primary screen, biochemical, small-molecule microarray, 635/667 nm fluorescence (AID 1120).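 Further: probe is a biotin-tagged antibody raised against NOTCH3 rather than NOTCH3 protein; score merges spot fluorescence near 667 nm with spot signal to noise.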 To be noted: higher = more signal.
A short description of assay [3]: small-molecule binders of probe aNOTCH2, primary screen, biochemical, small-molecule microarray, 635/667 nm fluorescence (AID 1121).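 Further: score merges feature fluorescence read at 667 nm with its signal to noise.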 The following applies: higher = more signal.
The target in assay [4] is Carbonic anhydrase 2 (Homo sapiens) (UniProt P00918). Nature of the assay: CAII small-molecule binders, profiling panel, biochemical, small-molecule microarray, Alexa647-labelled CAII (AID 1122). The following applies: CAII-A647 binding fluorescence, higher = more signal.
Assay [5] can be described thus: COS7 lysate on small-molecule microarray, probe aHis, 635 nm (AID 1123).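 Further: z-score combines 667nm fluorescence intensity with signal-to-noise per printed compound spot.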 To be noted: COS7 cell lysate, fluorescence, higher = more signal.
A short description of assay [6]: compound binding in COS7 lysate, probe aLAP1, primary screen, cell lysate, small-molecule microarray (AID 1124).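 Further: lysate comes from COS7 cells expressing LAP1 and is applied at 0.3 µg/mL; score merges spot fluorescence near 667 nm with signal-to-noise over triplicate slides.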 The following applies: probe aLAP1, fluorescence, higher = more signal.
The next assay has as its system Sam68 (KHDRBS1). Briefly: Sam68 small-molecule binders, primary screen, biochemical, small-molecule microarray, 635 nm fluorescence (AID 1125).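 Further: score merges 667 nm channel intensity with signal to noise over triplicate slides.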 To be noted: small-molecule microarray binding, higher = more signal.
Assay [7] concerns Chordin-like protein 2 (CHRDL2). Nature of the assay: CHRDL2 small-molecule binders, primary screen, biochemical, small-molecule microarray, 635 nm fluorescence (AID 1126).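 Further: printed compound slides probed with Chrdl2 protein at 4 µg/mL for 1 h at 4 C; score merges 667 nm emission intensity with signal to noise over three replicate slides.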 The following applies: small-molecule microarray binding, fluorescence 635 nm; higher = more signal.
In assay [8] the target is Concanavalin-A (Canavalia ensiformis) (UniProt P02866). Nature of the assay: ConA small-molecule binders, primary screen, artefact control for SMM control protein annotation, biochemical, small-molecule microarray, Alexa647 label, 635 nm (AID 1127).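 Further: z combines 667 nm emission intensity with signal-to-noise across three replicate slides.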 The following applies: ConA-A647 binding fluorescence, higher = more signal.
Assay [9] is described as follows: anti-His antibody binders, primary screen, artefact control for SMM control protein annotation, biochemical, small-molecule microarray, 635 nm fluorescence (AID 1128).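 Further: score merges feature fluorescence with signal-to-noise for each printed compound spot.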 To be noted: anti-His Alexa647 antibody binding, higher = more signal.
Assay [10] relates to Human papillomavirus type 1a E7 protein (residues 1-88). Briefly: HPV1a E7 small-molecule binders, primary screen, biochemical, small-molecule microarray, residues 1-88, 635 nm (AID 1129). The following applies: small-molecule microarray binding, fluorescence 635 nm; higher = more signal.
The target in assay [11] is Focal adhesion kinase 1 (Homo sapiens) (UniProt Q05397). Briefly: small-molecule microarray binders of FAK, primary screen, biochemical, 635/667 nm fluorescence, BSA, DTT (AID 1130).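 Further: composite of spot emission at 667 nm and signal to noise over triplicate slides.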 The following applies: PTK2 binding, 635 nm fluorescence, higher = more signal.
In assay [12] the test system is Fibrinogen (Alexa647-labelled). Briefly: fibrinogen binders on compound microarrays, profiling panel, artefact control for SMM control-protein annotation, biochemical, small-molecule microarray, 635/667 nm fluorescence (AID 1131).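 Further: z-score merges 667 nm fluorescence with per-spot signal-to-noise over triplicate slides.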 The following applies: fibrinogen-A647 binding fluorescence, higher = more signal.
Assay [13] addresses Follistatin (Homo sapiens) (UniProt P19883). Nature of the assay: follistatin binders on small-molecule microarrays, primary screen, biochemical, small-molecule microarray, 635/667 nm fluorescence (AID 1132). To be noted: FST binding, 635 nm fluorescence, higher = more signal.
In assay [14] the target is Fibroblast growth factor 2 (Homo sapiens) (UniProt P09038). Nature of the assay: FGF2 binders on small-molecule microarrays, primary screen, biochemical, small-molecule microarray, 635/667 nm fluorescence (AID 1133). To be noted: small-molecule microarray binding, FGF2, fluorescence 635/667; higher = more signal.
Assay [15] in a line: mitochondrial membrane potential change in A549 cells, profiling panel, cell-based, JC-1 fluorescence, basal, 24 h, 100 nL (AID 1138).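 Further: A549 lung adenocarcinoma cells under basal conditions with no added stimulus; test concentration not given here.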 The following applies: higher = more signal.
In another assay the test system is Lefty1. Briefly: Lefty1 binders on small-molecule microarrays, primary screen, biochemical, small-molecule microarray, 635/667 nm fluorescence (AID 1139). To be noted: small-molecule microarray binding, fluorescence 635/667; higher = more signal.
Assay [16] deals with wheat germ agglutinin (Triticum aestivum), Alexa647-labelled. Nature of the assay: wheat germ agglutinin binders on compound microarrays, profiling panel, artefact control for SMM control-protein annotation, biochemical, small-molecule microarray, 635/667 nm fluorescence (AID 1140).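 Further: score merges 667 nm feature emission with signal to noise over triplicate slides.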 The following applies: WGA-A647 binding, 635 nm fluorescence, higher = more signal.
For assay [17], the target named is Luciferin 4-monooxygenase (Photinus pyralis) (UniProt P08659). Briefly: firefly luciferase enzyme inhibitors, primary screen, biochemical, luminescence, purified enzyme, 2006 set (AID 1141).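 Further: cell-free assay with purified firefly luciferase at 100 ng per well in PBS; test concentration not given here.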 To be noted: SteadyGlo luminescence, 30 min, higher = more signal, called active from +8 up or from −8 down.
Luciferin 4-monooxygenase (Photinus pyralis), sequence (P08659 whole entry, looked up): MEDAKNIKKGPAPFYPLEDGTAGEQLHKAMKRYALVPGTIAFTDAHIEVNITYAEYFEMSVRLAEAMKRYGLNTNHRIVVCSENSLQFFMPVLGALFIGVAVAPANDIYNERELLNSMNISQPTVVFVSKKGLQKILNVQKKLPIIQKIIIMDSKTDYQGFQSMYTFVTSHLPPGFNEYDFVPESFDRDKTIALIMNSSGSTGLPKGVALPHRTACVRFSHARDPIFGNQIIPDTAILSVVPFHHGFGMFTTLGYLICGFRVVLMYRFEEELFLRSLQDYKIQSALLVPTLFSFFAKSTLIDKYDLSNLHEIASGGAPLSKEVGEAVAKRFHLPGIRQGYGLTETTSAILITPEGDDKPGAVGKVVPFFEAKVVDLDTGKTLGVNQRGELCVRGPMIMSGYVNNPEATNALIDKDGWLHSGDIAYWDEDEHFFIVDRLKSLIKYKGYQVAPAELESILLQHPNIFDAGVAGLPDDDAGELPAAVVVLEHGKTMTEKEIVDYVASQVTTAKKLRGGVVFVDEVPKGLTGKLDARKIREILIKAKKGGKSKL

Fibroblast growth factor 2 (Homo sapiens), sequence (P09038 whole entry, looked up): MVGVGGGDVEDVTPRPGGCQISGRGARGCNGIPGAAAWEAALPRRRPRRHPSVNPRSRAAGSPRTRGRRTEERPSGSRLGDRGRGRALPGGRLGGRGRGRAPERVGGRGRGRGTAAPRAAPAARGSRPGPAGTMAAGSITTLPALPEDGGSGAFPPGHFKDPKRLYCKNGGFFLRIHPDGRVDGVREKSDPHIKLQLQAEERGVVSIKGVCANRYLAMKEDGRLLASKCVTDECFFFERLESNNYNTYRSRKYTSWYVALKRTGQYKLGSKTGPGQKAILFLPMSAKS
Focal adhesion kinase 1 (Homo sapiens), sequence (Q05397 whole entry, looked up): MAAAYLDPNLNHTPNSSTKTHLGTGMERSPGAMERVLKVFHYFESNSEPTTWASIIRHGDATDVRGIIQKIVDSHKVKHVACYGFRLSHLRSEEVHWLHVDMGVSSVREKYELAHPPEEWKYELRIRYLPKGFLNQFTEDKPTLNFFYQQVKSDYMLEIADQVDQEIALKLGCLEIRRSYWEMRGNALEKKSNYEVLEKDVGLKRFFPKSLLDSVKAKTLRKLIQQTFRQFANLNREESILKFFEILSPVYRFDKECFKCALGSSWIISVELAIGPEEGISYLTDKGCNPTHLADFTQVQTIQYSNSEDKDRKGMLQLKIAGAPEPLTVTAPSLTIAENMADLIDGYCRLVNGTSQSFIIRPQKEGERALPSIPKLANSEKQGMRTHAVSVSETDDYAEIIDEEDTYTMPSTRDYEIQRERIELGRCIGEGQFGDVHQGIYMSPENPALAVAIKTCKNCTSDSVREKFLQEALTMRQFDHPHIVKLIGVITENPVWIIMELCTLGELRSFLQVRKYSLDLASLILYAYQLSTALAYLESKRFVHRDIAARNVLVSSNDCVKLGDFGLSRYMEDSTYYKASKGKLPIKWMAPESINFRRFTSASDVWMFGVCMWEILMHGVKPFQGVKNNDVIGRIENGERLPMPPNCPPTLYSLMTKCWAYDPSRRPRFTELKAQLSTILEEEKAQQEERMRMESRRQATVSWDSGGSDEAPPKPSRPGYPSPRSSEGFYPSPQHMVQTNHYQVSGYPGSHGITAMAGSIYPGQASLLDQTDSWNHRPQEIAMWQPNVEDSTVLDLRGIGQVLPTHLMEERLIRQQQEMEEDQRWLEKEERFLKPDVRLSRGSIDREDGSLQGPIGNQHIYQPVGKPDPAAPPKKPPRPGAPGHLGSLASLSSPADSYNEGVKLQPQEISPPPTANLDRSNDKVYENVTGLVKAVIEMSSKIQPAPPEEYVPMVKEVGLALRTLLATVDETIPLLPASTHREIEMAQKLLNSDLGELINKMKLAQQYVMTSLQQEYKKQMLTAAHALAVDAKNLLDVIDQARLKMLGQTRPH
Concanavalin-A (Canavalia ensiformis), sequence (P02866 whole entry, looked up): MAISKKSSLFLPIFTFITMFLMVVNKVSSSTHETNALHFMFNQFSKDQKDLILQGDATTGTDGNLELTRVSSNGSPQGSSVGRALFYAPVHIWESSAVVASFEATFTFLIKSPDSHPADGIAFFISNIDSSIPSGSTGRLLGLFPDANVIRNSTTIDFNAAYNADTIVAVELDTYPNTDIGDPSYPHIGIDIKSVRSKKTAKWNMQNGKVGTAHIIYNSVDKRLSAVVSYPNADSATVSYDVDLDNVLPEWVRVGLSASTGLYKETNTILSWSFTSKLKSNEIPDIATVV
Albumin (Bos taurus), sequence (P02769 whole entry, looked up): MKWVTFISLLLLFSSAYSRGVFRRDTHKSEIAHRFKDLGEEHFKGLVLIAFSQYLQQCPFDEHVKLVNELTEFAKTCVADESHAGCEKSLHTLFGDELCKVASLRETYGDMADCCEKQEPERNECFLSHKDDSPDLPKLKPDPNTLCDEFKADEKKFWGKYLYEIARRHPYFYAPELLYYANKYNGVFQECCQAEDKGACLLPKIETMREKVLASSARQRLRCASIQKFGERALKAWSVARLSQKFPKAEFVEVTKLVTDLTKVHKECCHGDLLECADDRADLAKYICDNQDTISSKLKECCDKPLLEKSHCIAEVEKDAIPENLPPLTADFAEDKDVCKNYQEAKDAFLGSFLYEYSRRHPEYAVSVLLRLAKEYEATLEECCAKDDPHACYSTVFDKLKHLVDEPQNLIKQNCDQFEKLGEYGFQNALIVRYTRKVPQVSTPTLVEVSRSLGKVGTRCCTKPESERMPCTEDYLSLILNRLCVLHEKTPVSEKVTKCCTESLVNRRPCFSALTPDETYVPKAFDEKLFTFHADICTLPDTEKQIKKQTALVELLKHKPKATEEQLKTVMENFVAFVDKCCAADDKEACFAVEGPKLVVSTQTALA
Follistatin (Homo sapiens), sequence (P19883 whole entry, looked up): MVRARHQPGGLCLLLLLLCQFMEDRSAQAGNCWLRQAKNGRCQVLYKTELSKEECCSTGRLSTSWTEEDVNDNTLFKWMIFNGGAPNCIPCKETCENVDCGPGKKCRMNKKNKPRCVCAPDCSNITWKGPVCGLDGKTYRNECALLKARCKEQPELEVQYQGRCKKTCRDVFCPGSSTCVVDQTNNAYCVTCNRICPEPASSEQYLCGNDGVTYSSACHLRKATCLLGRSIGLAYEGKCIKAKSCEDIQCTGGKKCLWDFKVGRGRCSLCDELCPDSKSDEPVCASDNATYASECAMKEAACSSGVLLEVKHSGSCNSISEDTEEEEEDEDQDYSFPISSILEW

Take `CC1CC/C=C\[C@H]2OC34C=CCN(Cn5nnc6ccccc65)C(=O)[C@H]3N(CCO)C(=O)[C@@H]4C2C(=O)O1` (stereo not given in full): the composite z-score was 1.13 with Albumin (Bos taurus); -0.319 in assay [2]; -0.15 in assay [3]; 0.942 in assay [4]; 2.59 in assay [5]; 1.06 in [6]. Besides, the composite z-score with Sam68 (KHDRBS1) is 0.0381; in [7], -1.62; in assay [8] it was -0.903; in [9], 0.885; in [10], 1.16; in assay [11], 1.42. Besides, the composite z-score in assay [12] was -1.14; in assay [13], -0.312; in [14] it was -1.35; in the assay on Lefty1, -0.428; in [16], 1.24. The composite Z-score in assay [1] was 1.12 (inactive). For the same compound, the results for the z-score in [15] and in assay [17] were -0.547 and -1.98 (inactive), respectively.
As to `O=C1C[C@@H](O)[C@@H](O)[C@@H]2[C@@H]3C(=O)N(Cc4ccc5c(c4)OCO5)C(=O)[C@@H]3CC[C@@H]12`, the composite z-score with Albumin (Bos taurus) is 0.295; in [2], -0.0146; in [3], -0.0938; in assay [4], 0.229; in assay [5], 0.0971; in assay [6], -0.0553. The composite z-score was 0.507 with Sam68 (KHDRBS1); 0.558 in [7]; 0.492 in [8]; -0.0619 in assay [9]; 0.459 in assay [10]; 0.0309 in assay [11]. Moreover, the composite z-score in assay [12] is 0.197; in [13], 0.499; in assay [14], 0.507; in the assay with Lefty1, 0.549; in assay [16], -0.107. Also, the composite Z-score in assay [1] was 0.856 (inactive). Also, the z-score in [15] is 0.481; in [17], -0.786 (inactive).
Take `O=C1[C@H]2[C@H]3[C@H](O)[C@H](O)CC(=NO[C@@H]4O[C@H](CO)[C@@H](O)[C@H](O)[C@H]4O)[C@@H]3CC[C@H]2C(=O)N1Cc1ccc2c(c1)OCO2`: the composite z-score with Albumin (Bos taurus) was -0.037; in assay [2], -0.004; in assay [3], -0.18; in assay [4], 0.376; in assay [5] it was 0.542; in assay [6] it was -0.211. Also, the composite z-score in the assay with Sam68 (KHDRBS1) turned out to be 0.907; in [7], 0.538; in assay [8], 0.211; in assay [9], 0.715; in [10], 0.782; in assay [11], 0.293. The composite z-score in assay [12] was determined as 0.78; in [13], 0.449; in assay [14], 0.289; in the assay on Lefty1, 0.716; in assay [16], 0.63. Besides, the composite Z-score in [1] is 0.484 (inactive). Besides, the z-score in [15] is -0.789; in assay [17], 0.949 (inactive).
`CC(=O)OC[C@H]1O[C@H](C#CCCCc2ccccc2)C=C[C@@H]1OC(C)=O`: the composite z-score was 0.495 with Albumin (Bos taurus); -0.0647 in assay [2]; -0.0772 in [3]; -0.155 in [4]; 0.622 in assay [5]; 0.46 in [6]. For the same compound, the composite z-score in the assay on Sam68 (KHDRBS1) is 0.459; in assay [7] it was 0.192; in assay [8], -0.077; in [9], 0.451; in [10] it was 0.242; in assay [11], 0.126. Also, the composite z-score was 0.735 in assay [12]; 0.47 in assay [13]; 0.83 in assay [14]; 0.696 with Lefty1; 0.353 in assay [16]. Besides, the composite Z-score in assay [1] is 0.0117 (inactive). Further, the results for the z-score in assay [15] and in assay [17] were -0.264 and -1.65 (inactive), respectively.
Regarding `COCCCNC(=O)[C@]1(CCC(=O)OC(C)(C)C)N=C(c2ccc(OCCCO)cc2)O[C@@H]1c1ccccc1N=[N+]=[N-]`, the composite z-score with Albumin (Bos taurus) was 0.913; in assay [2], 0.534; in [3], -0.092; in assay [4] it was 0.725; in assay [5] it was 3.09; in assay [6], 0.0106. Also, the composite z-score in the assay on Sam68 (KHDRBS1) was 1.31; in [7], -0.18; in [8] it was 1.17; in assay [9], 1.96; in assay [10], 1.23; in assay [11] it was 0.688. The composite z-score in [12] amounted to 1.03; in assay [13], 1.28; in [14], 0.894; in the assay with Lefty1 it was 0.735; in assay [16], 0.778. For the same compound, in assay [1], the composite Z-score is 0.201 (inactive). Moreover, the z-score in assay [15] was 0.6; in assay [17] it was -12 (active).
